Shown are actives, neighbours in structure and some others; about 14% of the full set was active somewhere.
HCMV antiviral: qHTS Assay for inhibitors of the human cytomegalovirus (HCMV); HFF cells, HCMV-luciferase reporter, 72 h; stronger effect = lower value; activity change, negative = inhibition, % at 57.5 µM; 4.5% of 410,000 active; in the data active = activity change below about -60%; inconclusive = no clear call, values can overlap the other calls; inactive = above about -39%
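HFF cells seeded 16 h at 37C, treated with compounds, infected with luciferase-reporter HCMV at MOI 1 PFU/cell; luciferase read at 72 h post infection, normalized to buffer-only and Salinomycin controls.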
Pf growth 48h: Primary qHTS for delayed death inhibitors of the malarial parasite plastid, 48 hour incubation; P. falciparum luciferase growth in erythrocytes, 48 h; Potency, µM (titrated, usually from 28.7 µM), without a hit: top-dose activity change, negative = inhibition, hits mostly inhibitors; 5.9% of 310,000 active; AID 504832, 2011; note: potency is the fitted concentration of half-maximal effect
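Read-out is firefly luciferase luminescence from an integrated reporter in P. falciparum, so falling signal marks reduced parasite growth. Infected erythrocytes were at 2% hematocrit and 0.1% parasitemia (final) in Albumax-supplemented RPMI 1640.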
Sm TGR block: qHTS Assay for the Inhibitors of Schistosoma Mansoni Peroxiredoxins | AID 485364, 2010 | purified TGR, DTNB reduction, TNB absorbance 405 nm | Potency, µM (doses to about 114 µM), for inactives: top-dose activity change, negative = inhibition, most hits filed as inhibitors | 3% of 360,000 active; note: potency is the fitted concentration of half-maximal effect; nearly all actives have a fitted effect of over 60% in size
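Kinetic colorimetric format: TGR-catalysed, NADPH-driven DTNB reduction monitored via TNB absorbance. Enzyme dispensed at 20 nM; compound exposure 15 min at room temperature before reaction start.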
Pf growth 96h: Primary qHTS for delayed death inhibitors of the malarial parasite plastid, 96 hour incubation. P. falciparum luciferase reporter growth, 96 h. Potency, µM (highest dose often 28.7 µM), for the others: top-dose activity change, negative = inhibition, usual class: inhibitors. 6.9% of 320,000 active; note: potency is the fitted concentration of half-maximal effect
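Cell-based qHTS: luciferase-tagged P. falciparum in erythrocytes (2% hematocrit, 0.05% parasitemia final) incubated with compounds for 96 hours, 37 C, 5% CO2; luciferase detection reagent then added and luminescence measured.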
FBPA Giardia inh: qHTS Assay for Inhibitors of Fructose-1,6-bisphosphate Aldolase from Giardia Lamblia | Potency, µM (top dose mostly 59.6 µM), for inactives: top-dose activity, negative = inhibition, actives largely listed as inhibitors | 0.71% of 290,000 active | purified Giardia FBPA; note: potency is the fitted concentration of half-maximal effect; nearly all actives have a fitted effect of over 55% in size
Target sequence (A8B2U2 whole entry, looked up): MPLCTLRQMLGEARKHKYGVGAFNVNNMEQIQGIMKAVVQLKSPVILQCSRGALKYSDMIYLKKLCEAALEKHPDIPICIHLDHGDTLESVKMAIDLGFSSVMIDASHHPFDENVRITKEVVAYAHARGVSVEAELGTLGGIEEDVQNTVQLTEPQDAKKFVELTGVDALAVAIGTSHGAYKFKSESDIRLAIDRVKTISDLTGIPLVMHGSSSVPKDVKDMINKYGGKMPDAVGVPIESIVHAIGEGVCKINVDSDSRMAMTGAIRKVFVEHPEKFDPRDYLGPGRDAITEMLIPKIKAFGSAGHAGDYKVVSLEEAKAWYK
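Giardia FBPA (40 nM reagent) was preincubated 10 min at RT with compound (up to 57.5 uM final), then substrate plus GAPDH/TPI/NAD/arsenate coupling system with diaphorase/resazurin was added; resorufin fluorescence (525/598 nm) was read after 20 min.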
* hit, by the source's call; ? = inconclusive; nt = not tested or not shown; [ ] = remark or other dose. Unless noted, calls come from the whole dose curve; as a rule, active = well fitted curve in the direction sought with a large enough effect; inconclusive = small, poorly fitted or top-dose-only effect, or another doubt; inactive = no such curve, though single readings can be large; an effect the other way counts as inactive or inconclusive. % is set by controls: 0 for no effect and ±100 for the full control effect.

SMILES	HCMV antiviral	Pf growth 48h	Sm TGR block	Pf growth 96h	FBPA Giardia inh
O=C(Nc1ccc(Cc2nc3ccccc3s2)cc1)c1ccncc1	-85.9*	-19.6%	-1.1%	?	7.5%
CCN(CC)c1ccc(C(=O)NC(=S)Nc2cc(S(=O)(=O)N3CCOCC3)ccc2-n2cncn2)cc1	-15.2	-11.8%	-8.7%	-9.4%	?
NS(=O)(=O)c1ccc(CCNC(=O)c2ccc3nccnc3c2)cc1	-25.3	nt	nt	nt	nt
Cc1ccc(SCC(=O)NC2CCS(=O)(=O)C2)cc1 (centres undefined)	-64.7*	39.9%	-28.3%	42.0%	2.3%
COc1ccc(CNC(=O)c2cc3cccc(O)c3oc2=N)cc1	-17.0	?	-0.7%	?	-1.4%
Cc1noc(C)c1COc1ccc(C(=O)N2CCN(c3ccccc3O)CC2)cc1	35.7	?	-6.4%	?	nt
COC1CCCCC1Nc1cc(C)cc(C)c1 (centres undefined)	16.5	nt	-15.6%	13.1µM*	-27.7%
O=C(O)c1ccccc1C(=O)Nc1ccc(Br)c(C(F)(F)F)c1	13.5	28.2%	2.1%	40.5%	13.9%
Cc1cc(OCC(=O)Nc2sc3c(c2C#N)CCC(C)C3)ccc1Cl (centres undefined)	3.4	nt	-1.9%	nt	nt
O=C(Nc1nc(-c2ccc(-c3ccccc3)cc2)cs1)C1=COCCO1	-64.0*	9.8%	-14.1%	31.4%	8.6%
OC[C@@H]1CN(Cc2ccco2)C[C@H](n2cnc3c(NCc4ccncc4)ncnc32)O1	7.4	nt	nt	nt	nt
COC(=O)C1=C(c2ccc(-c3ccccc3)c(F)c2)C[C@@H]2CC[C@H]1N2C(=O)N1CCC(C)CC1	-25.7	?	-5.5%	?	nt
CCC(CC)CN1C(N(C)C)=NC[C@@H]1CC(C)C	-2.3	?	-10.1%	8.28µM*	nt
Cc1ccc(S(=O)(=O)Nc2cccc(C(=O)NCC(c3ccco3)N3CCCCC3)c2)cc1F (centres undefined)	-15.2	?	-0.2%	-17.5%	nt
CCN(CC)S(=O)(=O)c1ccc(/C=C/C(=O)N(c2ccccn2)C2CCCCC2)cc1	?	-5.0%	1.3%	4.65µM*	0.8%
O=C(N/C(C(=O)N1CCOCC1)=C(\Sc1ncccn1)c1ccccc1)c1ccccc1	20.0	-9.9%	39.8µM*	-1.4%	-12.7%
CC1(C)C(=O)OC(c2ccccc2)C(C)(C)C1=O (centres undefined)	-20.3	10.1%	-27.3%	22.3%	-4.8%
c1ccc(-c2ccccc2OCCCCN2CCCCCC2)cc1	-76.9*	?	0.6%	-2.7%	?
COc1ccc(C(=O)NCC(C)C)c(OC)c1	-28.9	?	3.3%	9.28µM*	1.5%
O=C1C2C3C=CC(C3=C3CCCCC3)C2C(=O)N1Cc1ccccc1 (centres undefined)	?	?	17.8µM*	?	8.8%
Oc1ccc(O)c(/C(=N/Nc2ccccc2)c2ccccc2)c1	nt	?	6.31µM*	?	-11.2%
CN(CC(=O)Nc1cccc(F)c1)C(=O)Cn1c(=O)oc2ccccc21	-9.6	-13.7%	-1.2%	-9.3%	nt
COc1ccc(C(c2c(O)cc(C)n(Cc3ccco3)c2=O)N2CCCCC2)cc1OC (centres undefined)	16.5	nt	7.94µM*	nt	nt
c1ccc(CCn2c3ccccc3c3nnc(SCc4ccc5nonc5c4)nc32)cc1	-81.5*	nt	-7.2%	?	2.2%
CC1(C)CC(=O)C(C(C2=C(O)CC(C)(C)CC2=O)c2ccc(Br)s2)C(=O)C1 (centres undefined)	-6.7	?	10µM*	?	-0.7%
CCC(C)(C)NC(=O)C(c1ccc(C)cc1)N(Cc1cccs1)C(=O)c1ccc2c(c1)OCCO2 (centres undefined)	-21.0	?	-1.0%	11.7µM*	-4.9%
COC(=O)CCCC1=CC2=C(c3ccccc3)C(=O)C(C)(OC(=O)C3CCCC3)C(=O)C2=CN1CCc1ccccn1 (centres undefined)	-0.6	?	28.2µM*	?	?
